Shown are actives, neighbours in structure and some others; about 8.9% of the full set was active somewhere.
KB-3-1 tox = KB-3-1 parental cell cytotoxicity | actives 1.4% (n = 400,000) | Potency, µM (highest dose often 46.1 µM), usual class: cytotoxic | KB-3-1 viability, CellTiter-Glo ATP luminescence, 72 h | AID 1347075; note: potency is the fitted concentration of half-maximal effect; % is set by controls: 0 for no effect and ±100 for the full control effect; nearly all actives have a fitted effect of over 60% in size
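Cytotoxicity in the drug-sensitive parental line KB-3-1 was scored as loss of CellTiter-Glo luminescence following 72 h incubation with compound. Values come from curve fitting of normalized concentration-response data.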
DRD3 agonist = activates the human D3 dopamine receptor; actives 0.58% (n = 410,000); D3R DiscoveRx beta-arrestin cells, luminescence, 90 min; max activation, %; in the data active = max activation above about 30%; note: 0% is about no effect
Target sequence (P35462 whole entry, looked up): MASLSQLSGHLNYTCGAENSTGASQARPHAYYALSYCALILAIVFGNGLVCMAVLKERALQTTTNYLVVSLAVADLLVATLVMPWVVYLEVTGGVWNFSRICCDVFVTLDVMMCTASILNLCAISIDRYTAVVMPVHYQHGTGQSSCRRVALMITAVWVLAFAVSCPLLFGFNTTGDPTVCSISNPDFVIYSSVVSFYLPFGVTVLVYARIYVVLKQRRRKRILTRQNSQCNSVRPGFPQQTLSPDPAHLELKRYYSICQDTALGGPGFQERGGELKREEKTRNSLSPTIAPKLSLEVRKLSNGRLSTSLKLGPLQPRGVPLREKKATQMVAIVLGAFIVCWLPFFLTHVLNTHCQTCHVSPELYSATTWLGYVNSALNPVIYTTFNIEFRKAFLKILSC
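Cells at 1500/well, incubated overnight, then treated with pinned compounds (dopamine as control) for 90 min at 37 degrees C. DiscoveRx reagent added for 30 - 60 minutes at room temperature; luminescence read.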
D3 antag = D3 dopamine receptor (human) antagonism | P35462 | D3R cells, DiscoveRx beta-arrestin luminescence, antagonist mode; active compounds read low | max response, negative = inhibition, % | actives 2.5% (n = 360,000); in the data active = max response below about -50%; inconclusive = no clear call, values can overlap the other calls; note: % is set by controls: 0 for no effect and ±100 for the full control effect
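Cells expressing the human receptor were seeded at 1500 cells/well, incubated overnight at 37 degrees C in 5% CO2, then exposed to library compounds with dopamine controls for 90 minutes at 37 degrees C before luminescent detection.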
KB-V1 MDR tox = kills drug-selected multidrug resistant KB-V1 cells. Potency, µM (doses to about 46.1 µM), actives largely listed as cytotoxic. AID 1347076. actives 3.4% (n = 400,000). KB-V1 MDR cells viability, CellTiter-Glo, 72 h; note: potency is the fitted concentration of half-maximal effect; % is set by controls: 0 for no effect and ±100 for the full control effect; nearly all actives have a fitted effect of over 60% in size
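Cytotoxicity toward P-gp-expressing KB-V1 cells was determined as loss of CellTiter-Glo luminescence after 72 h at 37 degrees C. Compounds were tested in quantitative HTS format across a concentration range, with curves fitted to normalized data.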
SW480 rereplic = inducers of DNA re-replication in SW480 colon cancer cells; SW480 DNA re-replication, Hoechst DNA content imaging, 48 h; Potency, µM (titrated, usually from 46.1 µM), inactives show at the highest dose re-replication activation, hits mostly activators; actives 1.8% (n = 340,000); note: potency is the fitted concentration of half-maximal effect; % of control where 0% means no effect; nearly all actives have a fitted effect of over 55% in size
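Compounds, transferred as 23 nL by pin tool, were incubated with cells for 48 hr; DNA content per nucleus was then quantified by Hoechst staining and fluorescence plate imaging.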
MCF10A rerep = inducers of DNA re-replication in MCF 10A breast cells. Potency, µM (top dose mostly 46.1 µM), without a hit: at the top dose activity, positive = re-replication, usual class: activators. AID 624296. actives 2.9% (n = 350,000). MCF 10A DNA re-replication, Hoechst nuclear intensity, 48 h; note: potency is the fitted concentration of half-maximal effect; % of control where 0% means no effect; nearly all actives have a fitted effect of over 50% in size
* hit, by the source's call; ! = not confirmed by another sample; [ ] = another dose, or the depositor's remark. Unless noted, calls come from the whole dose curve; as a rule, active = well fitted curve in the direction sought with a large enough effect; inconclusive = small, poorly fitted or top-dose-only effect, or another doubt; inactive = no such curve, though single readings can be large; an effect the other way counts as inactive or inconclusive.

For CN1c2ccc([N+](=O)[O-])cc2CC2(C(=O)NC(=O)N(c3ccc(Br)cc3)C2=O)C1c1ccccc1 (configuration not stated) the results were KB-3-1 tox inactive, DRD3 agonist -5.9, D3 antag -50.6*, KB-V1 MDR tox inactive, SW480 rereplic 0.9% and MCF10A rerep -0.5%.
Cc1c(P(=S)(c2ccccc2)c2ccccc2)[n+]2ccccc2n1C was read as KB-3-1 tox 2.59µM*!, DRD3 agonist -9.8, D3 antag -10.1, KB-V1 MDR tox inconclusive, SW480 rereplic -17.6% and MCF10A rerep 0.731µM*.
Screening CCc1cc(=O)oc2c(C)c(OCC(=O)N3CCC[C@@H]3C(=O)O)ccc12 returned KB-3-1 tox inactive, DRD3 agonist 8.5, D3 antag 23.5, KB-V1 MDR tox inactive, SW480 rereplic -0.8% and MCF10A rerep -11.0%.
`Cc1ccsc1C(=O)C1CCCN(Cc2cnn(C)c2)C1` (configuration not stated) gave KB-3-1 tox inactive, DRD3 agonist -13.7, D3 antag inconclusive, KB-V1 MDR tox inactive, SW480 rereplic -9.7% and MCF10A rerep -17.1%.
For CCCc1cc(=O)oc2c3c(cc(OCC(=O)N4CCC[C@H]4C(=O)O)c12)OC(C)(C)CC3 the results were KB-3-1 tox inactive, DRD3 agonist -3.9, D3 antag 21.1, KB-V1 MDR tox inactive, SW480 rereplic -4.2% and MCF10A rerep -25.8%.
For COCCNC(=O)c1c(NC(=O)c2ccc(Br)o2)n(Cc2ccccc2)c2nc3ccccc3nc12 the results were KB-3-1 tox inactive, DRD3 agonist 2.5, D3 antag -8.8, KB-V1 MDR tox 11.6µM*, SW480 rereplic inconclusive and MCF10A rerep 5.8µM*.
Screening O=C(CCS(=O)(=O)c1ccccc1)Nc1nnc(-c2ccco2)o1 returned KB-3-1 tox inactive, DRD3 agonist 6.7, D3 antag -5.2, KB-V1 MDR tox inactive, SW480 rereplic 12.4% and MCF10A rerep inconclusive.
For CCOC(=O)C1(CCc2ccccc2)CCN(Cc2cccc3cnccc23)CC1 the results were KB-3-1 tox inconclusive, DRD3 agonist -13.0, D3 antag -1.5, KB-V1 MDR tox inconclusive, SW480 rereplic inconclusive and MCF10A rerep inconclusive.
O=C(CN1C(=O)CN=C(c2ccccc2)c2ccccc21)NCc1ccco1 was read as KB-3-1 tox inactive, DRD3 agonist -7.4, D3 antag -60.7*, KB-V1 MDR tox inactive, SW480 rereplic 4.8% and MCF10A rerep 19.2%.
For CSCc1nnc2n1-c1ccc(Cl)cc1C(c1ccccc1)=NC2 the results were KB-3-1 tox inconclusive, DRD3 agonist 2.9, D3 antag 5.1, KB-V1 MDR tox 16.4µM*, SW480 rereplic 0.1% and MCF10A rerep 17.8%.
Screening CC1=CC(C)CC(C)OC(=O)CC(c2ccc(O)cc2)NC(=O)C(Cc2c(Br)[nH]c3ccccc23)N(C)C(=O)C(C)NC(=O)C(C)C1 (configuration not stated) returned KB-3-1 tox 0.184µM*, DRD3 agonist 1.5, D3 antag 20.0, KB-V1 MDR tox 1.64µM*, SW480 rereplic 0.116µM* and MCF10A rerep inconclusive.
Screening CCC(c1nnnn1-c1ccc2c(c1)OCCO2)N1CCC2(CC1)C(=O)NCN2c1ccccc1 (configuration not stated) returned KB-3-1 tox inactive, DRD3 agonist -6.9, D3 antag -50.7* and KB-V1 MDR tox inactive.
Screening O=C(c1ccccc1)c1cn(CC(=O)N2CCCc3ccccc32)c2ccccc12 returned KB-3-1 tox inactive, DRD3 agonist -1.4, D3 antag 19.3, KB-V1 MDR tox inconclusive, SW480 rereplic 9.5% and MCF10A rerep 14.3%.
`CC(C)CNC(=O)c1c(N)n(Cc2ccco2)c2nc3ccccc3nc12` gave KB-3-1 tox inconclusive, DRD3 agonist -0.6, D3 antag 11.3, KB-V1 MDR tox 16.4µM*, SW480 rereplic 20.6µM* and MCF10A rerep 6.51µM*.
`CN(C)CCN=Cc1c(O)n(CCC2=CCCCC2)c(=O)[nH]c1=O` gave KB-3-1 tox inactive, DRD3 agonist 2.0, D3 antag 28.3, KB-V1 MDR tox inactive, SW480 rereplic -3.8% and MCF10A rerep -1.0%.
For O=C1C=C2C=C[C@@H]3CC2(O1)[C@H]1CCCCN31 the results were KB-3-1 tox inconclusive, DRD3 agonist -2.4, D3 antag -11.7, KB-V1 MDR tox inconclusive, SW480 rereplic -49.9% and MCF10A rerep 14.0%.
For Cc1ccccc1-[n+]1c(-c2ccccc2)cc(-c2ccccc2)cc1-c1ccccc1 the results were KB-3-1 tox 6.51µM*, DRD3 agonist -0.6, D3 antag 5.3, KB-V1 MDR tox inactive, SW480 rereplic 2.31µM* and MCF10A rerep 16.8%.
Cc1cccc(C2CC(=O)Oc3c2c(=O)oc2ccccc32)c1 (configuration not stated) was read as KB-3-1 tox inactive, DRD3 agonist -13.5 and KB-V1 MDR tox inactive.
O=c1c2ccccc2nc(/C=C/c2ccccc2F)n1-c1cccc(O)c1 was read as DRD3 agonist 3.1.
Screening COc1ccc(OC(=O)N2C/C(=C/c3ccccc3)C(=O)/C(=C\c3ccccc3)C2)cc1 returned KB-3-1 tox inconclusive, DRD3 agonist -7.9, D3 antag -15.0, KB-V1 MDR tox inconclusive, SW480 rereplic 3.66µM* and MCF10A rerep 7.31µM*.
For CCCCNC(=O)c1c(N)n(CCCOC)c2nc3ccccc3nc12 the results were KB-3-1 tox inactive, DRD3 agonist 21.3, D3 antag 17.0, KB-V1 MDR tox 18.4µM*, SW480 rereplic 2.06µM* and MCF10A rerep 10.3µM*.
`CCCNC(=O)c1c(N)n(Cc2ccc3c(c2)OCO3)c2nc3ccccc3nc12` gave KB-3-1 tox inactive, DRD3 agonist -2.4, D3 antag 17.8, KB-V1 MDR tox inconclusive, SW480 rereplic 3.26µM* and MCF10A rerep 0.651µM*.
NC(N)=N/N=C/c1ccc(N2CCOCC2)cc1 was read as KB-3-1 tox inconclusive, DRD3 agonist 0.8, D3 antag 25.3, KB-V1 MDR tox inactive, SW480 rereplic 6.51µM* and MCF10A rerep inconclusive.
CCC(=O)OC1CCC2C3CCC4CC(=O)C=CC4(C)C3CCC12C (configuration not stated) was read as KB-3-1 tox 10.3µM*, DRD3 agonist 5.7, D3 antag -1.7, KB-V1 MDR tox 5.8µM*, SW480 rereplic inconclusive and MCF10A rerep inconclusive.
`O=C1C=C2C=CC3C[C@@]2(O1)C1CCCCN31` (some centres not stated) gave SW480 rereplic inconclusive and MCF10A rerep 21.1µM*.
`CN1C(=O)/C(=C\c2ccc(N3CCCCC3)o2)C(=O)NC1=S` gave KB-3-1 tox inactive, DRD3 agonist -5.1, D3 antag inconclusive, KB-V1 MDR tox inactive, SW480 rereplic 13.5% and MCF10A rerep 5.1%.
For Oc1ccccc1-[n+]1c(-c2ccccc2)cc(-c2ccccc2)cc1-c1ccccc1 the results were KB-3-1 tox inconclusive, DRD3 agonist 0.0, D3 antag 36.3, KB-V1 MDR tox inactive, SW480 rereplic -4.3% and MCF10A rerep -6.9%.
